PubChem BioAssay (NCATS)
Calls of active or inactive are those of the source. No rule for the calls is given here.

Tested on: HIV-1 nucleocapsid protein NCp7 (binding to TG oligonucleotide)
Experiment: HIV Nucleocapsid (AID 346);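 also: potency is for inhibitors that block NC binding and lower polarization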
Conditions: HIV-1 NC / fluorescein-TGTGTGTG probe, fluorescence polarization
Summary of the method: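 Fluorescence polarization readout: labelled TG4xF oligo (10 nM) with 100 nM nucleocapsid protein, high-salt (250mM NaCl) Hepes pH 7.5 buffer containing zinc and fresh reducing agents. Compounds added by pin tool; incubation 1 hr, room temperature.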
Potency is read from the fitted curve at half-maximal effect.

SMILES | Potency
N#Cc1ccc(CN2CC3(CCN(C(=O)c4csnn4)CC3)C2)cc1 | > 20 µM (inactive)
COc1ccc(CNc2ncncc2-c2ccccc2CN(C)C)c(OC)c1 | > 20 µM (inactive)
N#Cc1ccc(CN2CCC3(CC2)CCN(C(=O)c2ccncc2)CC3)cc1 | > 20 µM (inactive)
CN1CCC2(CC1)CCN(C(=O)c1ccncc1)CC2 | > 20 µM (inactive)
COc1ccc2[nH]cc(CCNc3ccnc(-c4ccc(C(=O)N(C)C)cc4)n3)c2c1 | > 20 µM (inactive)
Cc1ccccc1-c1nccc(NCCN2CCOCC2)n1 | > 20 µM (inactive)
COc1ccc(-c2nc3cnc(OC)nc3n(C3CC3)c2=O)cc1 | > 20 µM (inactive)
COc1ccccc1CNc1nc(-c2cccc(C#N)c2)nc2ccccc12 | > 20 µM (inactive)
c1ccc(CNc2cc(-c3ccoc3)ncn2)cc1 | > 20 µM (inactive)
COC(=O)N1CCC[C@@]2(CCN(c3ccccn3)C2)C1 | > 20 µM (inactive)
COc1cccc(Cn2c(=O)c(C)nc3cnc(Oc4cccc(Cl)c4)nc32)c1 | > 20 µM (inactive)
CN(Cc1ccco1)c1cc(-c2cccc(C#N)c2)ncn1 | > 20 µM (inactive)
O=C(c1cnccn1)N1CCC2(CCCN(c3ccncc3)C2)CC1 | > 20 µM (inactive)
O=C(Nc1cccc(F)c1)N1CCCC2(CCN(S(=O)(=O)c3ccccc3)CC2)C1 | > 20 µM (inactive)
CN(C)C(=O)c1ccc(-c2ccc3ncnc(N4CCC(C(=O)O)CC4)c3c2)cc1 | > 20 µM (inactive)
CCNc1ncc2nc(-c3cn(C)c4ccccc34)c(=O)n(Cc3ccc(F)cc3)c2n1 | > 20 µM (inactive)
CN1CCN(c2nc(-c3cccnc3)nc3ccccc23)CC1 | > 20 µM (inactive)
COc1ccc(NC(=O)N2CC[C@@]3(CCCN(C(=O)c4c(C)noc4C)C3)C2)cc1 | > 20 µM (inactive)
O=C(Nc1ccccc1)N1CCCC2(CCN(C(=O)c3csnn3)CC2)C1 | > 20 µM (inactive)
Cc1noc(C)c1-c1cc(NCCN2CCOCC2)ncn1 | > 20 µM (inactive)

SMILES | Potency
COc1cccc(Nc2ncc3nc(-c4ccc(F)cc4)c(=O)n(C)c3n2)c1 | > 4 µM (inactive)
COc1ccccc1CN1CCC2(CC1)CCN(C(=O)c1csnn1)CC2 | > 20 µM (inactive)
O=C(c1cnccn1)N1CCC2(CC1)CCN(c1ccccn1)CC2 | > 20 µM (inactive)
Cc1ccccc1-c1nccc(Nc2ccc(F)cc2)n1 | > 20 µM (inactive)
O=c1c(-c2cccc(Cl)c2)nc2cncnc2n1Cc1ccccc1 | > 20 µM (inactive)
N#CCCn1c(=O)c(-c2ccc(Cl)cc2)nc2cnc(N3CCNCC3)nc21 | > 20 µM (inactive)
COc1ccc(NC(=O)N2CCCC3(CCN(S(=O)(=O)c4ccccc4)CC3)C2)cc1 | > 20 µM (inactive)
O=C(c1cccc(F)c1)N1CCC2(CC1)CN(c1ccc(-c3ccccc3)cc1)C2 | > 20 µM (inactive)
CN(C)C(=O)c1ccc(-c2cncnc2NCCc2cnc[nH]2)cc1 | > 20 µM (inactive)
c1csc(CNc2ccnc(-c3ccc4c(c3)OCO4)n2)c1 | > 20 µM (inactive)
COCCn1c(=O)c(-c2ccccc2)nc2cnc(N3CCNCC3)nc21 | > 20 µM (inactive)
COc1ccc(-n2c(=O)c(C)nc3cnc(N4CCOCC4)nc32)cc1 | > 20 µM (inactive)
COCCn1c(=O)c(-c2ccc(OC)cc2)nc2cnc(N3CCOCC3)nc21 | > 20 µM (inactive)
N#Cc1ccccc1-c1ccc2ncnc(NCCN3CCOCC3)c2c1 | > 20 µM (inactive)
N#CCCn1c(=O)c(-c2cccs2)nc2cnc(OCc3ccccc3)nc21 | > 20 µM (inactive)
CC(C)CN1CC[C@@]2(CCCN(C(=O)c3cccc(F)c3)C2)C1 | > 20 µM (inactive)
O=C(c1ccco1)N1CCC[C@@]2(CCN(c3ccccn3)C2)C1 | > 20 µM (inactive)
COc1ccc(Oc2ncc3nc(-c4ccc(OC)cc4)c(=O)n(C)c3n2)cc1 | > 20 µM (inactive)
COCCn1c(=O)c(-c2ccc(Cl)cc2)nc2cnc(Oc3cccc(Cl)c3)nc21 | > 20 µM (inactive)
CN(C)c1ncc2nc(-c3ccccc3)c(=O)n(C[C@H]3CCCO3)c2n1 | > 20 µM (inactive)
